The text below walks through data of PubChem BioAssay (NCI).

This is part of a sample that, as a whole, favours compounds with a hit. Of some 83,000 tested, about 20% had one in any assay.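 Values shown are percent growth following 48 h exposure of cells in 96-well plates to a single concentration of compound; below 10 was considered active.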 A number with no mark means an inactive call. The source made the active and inactive calls.

Holding throughout (experiment): NCI-60 one-dose screen, 48 h (100 = growth as untreated, 0 = no growth, -100 = all killed)
Common to all, as to settings: 10 µM unless noted

Assay [1] deals with SR leukemia.
Assay [2] relates to OVCAR-8 ovarian.
The subject of assay [3] is OVCAR-5 ovarian.
The test system of assay [4] is OVCAR-4 ovarian.
The subject of assay [5] is SK-OV-3 ovarian.
For assay [6], the system named is IGROV1 ovarian.
The subject of assay [7] is OVCAR-3 ovarian.
The subject of assay [8] is HS 578T breast.
Assay [9] relates to NCI/ADR-RES ovarian.
The test system of assay [10] is T-47D breast.
In assay [11] the test system is BT-549 breast.
The test system of assay [12] is SW-620 colon.
The subject of assay [13] is MCF7 breast.
In assay [14] the test system is HCT-116 colon.
The subject of assay [15] is KM12 colon.
For assay [16], the system named is HCC-2998 colon.
The subject of assay [17] is MDA-MB-435 melanoma.

With `COc1ccc(NS(=O)(=O)c2ccc(-c3cnc(C4CC4)o3)cc2)cc1Cl`, the growth in [1] was 23.2%; in assay [2], 40.4%; in assay [3] it was 48.8%; in assay [4], 52.5%; in assay [5] it was 60%; in assay [6], 41.4%. Further, the growth in assay [7] was 15.5%; in assay [8] it was 28.1%; in assay [9], 18.6%; in [10], 30.3%; in [11], 57.5%; in assay [12], 22.6%. The growth was 17.4% in [13], 26.7% in assay [14] and 22.7% in assay [15].

In the case of `CC1=C2C(=C[C@@](C)(COS(N)(=O)=O)[C@@H]2O)C(=O)[C@](C)(O)C12CC2`, the growth was 102% in [1]; 74.3% in assay [2]; 41.4% in [3]; 80.8% in [4]; 53.9% in assay [5]; 60.7% in [6]. The growth was 62.6% in assay [7]; 104% in [8]; 63.5% in assay [9]; 71.8% in assay [10]; 60.2% in [11]; 85.3% in assay [12]. The growth in assay [13] is 61.7%; in assay [14], 70%; in assay [16], 61.7%; in [15], 99.5%.

With `O=C(CN1CCN(c2cc(=O)n(-c3ccccc3)c3ccccc23)CC1)Nc1ccc([N+](=O)[O-])cc1`, the growth is 88.6% in [1]; 91.3% in [2]; 98.7% in [3]; 65.9% in assay [4]; 99.3% in assay [5]; 84.3% in assay [6]. The growth in [7] is 90.9%; in assay [8], 89.9%; in assay [9], 91.1%; in [11], 94.5%; in [12], 92.3%; in [13], 88.2%. The results for the growth in assay [14] and in assay [15] were 92.6% and 92.9%, respectively.

Turning to `O=C(Nc1cccc(Cl)c1)Nc1nc2ccc(-c3cccc4ccccc34)cc2s1`, the growth in assay [1] is 90%; in [2] it was 42.9%; in assay [3] it was 84%; in [5], 66.8%; in assay [6], 55.2%; in [7], 13.5%. The growth is 72.9% in assay [8]; 57.5% in assay [9]; 102% in assay [11]; 54.3% in [17]; 43.7% in assay [12]; 58.3% in assay [13]. For the same molecule, the growth in [14] was 27%; in assay [15], 23%.

For `CCC(=O)Nc1cc(Nc2cc(NC3CC3)n3ncc(C#N)c3n2)ccc1C`, the growth is 24.5% in assay [1]; 43.4% in assay [2]; 18.4% in assay [3]; 17.1% in assay [4]; 21.6% in assay [5]; 6.78% (active) in [6]. Besides, the growth is 26.2% in [7]; -17.4% (active) in assay [8]; 44.2% in assay [9]; 6.41% (active) in assay [10]; 29.5% in assay [11]; 17.4% in [12]. Moreover, the growth is 3.83% (active) in assay [13], 19.2% in assay [14], 41.6% in assay [16] and 32.5% in [15].

In the case of `COC(=O)c1c(C(=O)OC)c2n(CC(=O)Nc3cccc4cccnc34)c3ccccc3n2c1C(=O)c1ccc(C)cc1`, the growth in [1] was 122%; in [2], 92.4%; in [3] it was 102%; in assay [4], 99.8%; in assay [5] it was 119%; in [6], 97.6%. In addition, the growth in assay [7] was 114%; in assay [8] it was 111%; in assay [9], 96%; in assay [10] it was 83.4%; in [11], 110%; in assay [12] it was 95.1%. The growth was 93.4% in [13], 49.5% in assay [14], 103% in assay [16] and 109% in assay [15].

`CC(=O)Nc1nc2c(s1)C1=CC[C@H]3[C@@H]4CC[C@H](C(C)=O)[C@@]4(C)CC[C@@H]3[C@@]1(C)CC2`: the growth in assay [1] was 59.4%; in assay [2], 78.6%; in [3], 80.6%; in assay [4] it was 80.5%; in assay [5], 59.9%; in [7], 74.8%. Besides, the growth in assay [8] was 33.8%; in assay [9], 81.6%; in assay [10], 68%; in assay [11] it was 62.3%; in assay [12], 82.3%; in [13], 20.6%. Also, the growth was 60.4% in [14], 96.9% in assay [16] and 47.7% in assay [15].

For `COC(=O)Nc1ccc(-c2nc(-c3cccc(O)c3)c(-c3ccnc(Br)c3)[nH]2)cc1`, the growth in assay [1] is 32.7%; in assay [2], 35.6%; in assay [3], 92.9%; in assay [4] it was 45.5%; in [5], 79.3%; in [6], 65.7%. Further, the growth in [7] is 50.8%; in assay [8], 27.7%; in assay [9], 76.1%; in assay [10] it was 34.7%; in assay [11], 66.1%; in assay [12], 70.3%. The growth in [13] was 14.6%; in assay [14] it was 49.7%; in assay [16], 84.7%; in [15], 50.7%.

Turning to `CCNCc1c(-c2cccc(OC(F)(F)F)c2)[nH]c2ccc(N3CCCC3)cc2c1=O`, the growth in assay [1] is 9.06% (active); in assay [2], 22.5%; in assay [3], 24.5%; in assay [4] it was 49.8%; in assay [5] it was 34.2%; in assay [6], 22.6%. The growth in assay [7] was -6.81% (active); in [8], 8.12% (active); in assay [9] it was 9.42% (active); in assay [10] it was 28.9%; in assay [11] it was 50.6%; in assay [12] it was 16.8%. In addition, the growth was 11.4% in [13], 11.2% in assay [14], -27.7% (active) in [16] and 14.8% in assay [15].
